Screening results: PubChem BioAssay, several laboratories
Mdm2 MdmX PPI: inhibitors of human Mdm2/MdmX interaction. O15151+Q00987. SaOS-2 split-luciferase Mdm2/MdmX complementation, luminescence. inhibition, % at 8 µM. hit rate 3% among 330,000. AID 485346;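 active = inhibition of at least 50% at 8 µM in the primary screen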
Target sequence (O15151 whole entry, looked up): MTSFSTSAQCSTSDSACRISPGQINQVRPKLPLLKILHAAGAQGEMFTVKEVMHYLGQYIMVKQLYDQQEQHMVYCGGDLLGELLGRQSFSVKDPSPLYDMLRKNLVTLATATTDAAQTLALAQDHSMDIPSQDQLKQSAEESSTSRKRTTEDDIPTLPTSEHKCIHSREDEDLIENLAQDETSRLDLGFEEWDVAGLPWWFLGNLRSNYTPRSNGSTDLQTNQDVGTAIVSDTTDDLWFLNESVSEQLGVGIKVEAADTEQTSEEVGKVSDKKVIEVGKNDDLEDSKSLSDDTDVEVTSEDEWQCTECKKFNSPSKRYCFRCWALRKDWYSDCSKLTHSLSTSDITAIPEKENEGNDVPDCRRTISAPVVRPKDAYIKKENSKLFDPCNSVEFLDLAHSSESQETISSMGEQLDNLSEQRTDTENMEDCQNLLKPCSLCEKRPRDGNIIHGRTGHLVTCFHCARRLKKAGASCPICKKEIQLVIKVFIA
Target sequence (Q00987 whole entry, looked up): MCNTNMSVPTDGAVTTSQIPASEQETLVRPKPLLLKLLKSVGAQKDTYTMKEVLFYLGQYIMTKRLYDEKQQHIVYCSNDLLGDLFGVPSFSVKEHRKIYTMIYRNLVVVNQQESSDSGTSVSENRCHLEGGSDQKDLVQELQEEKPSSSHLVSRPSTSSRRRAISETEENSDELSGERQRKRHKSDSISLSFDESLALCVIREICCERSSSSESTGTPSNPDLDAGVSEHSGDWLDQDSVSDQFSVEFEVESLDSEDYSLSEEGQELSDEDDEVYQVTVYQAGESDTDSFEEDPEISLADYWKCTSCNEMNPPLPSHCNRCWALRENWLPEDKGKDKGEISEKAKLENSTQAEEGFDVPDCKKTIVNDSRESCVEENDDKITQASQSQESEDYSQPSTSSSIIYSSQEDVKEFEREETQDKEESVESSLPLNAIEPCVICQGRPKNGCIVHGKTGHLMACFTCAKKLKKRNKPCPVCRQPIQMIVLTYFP
CSC inhib: blocks cancer stem cells; cancer stem cell-like cells viability, luminescence; inhibition, % at 7.5 µM; hit rate 1.1% among 300,000; in the data active = inhibition above about 75%; tested in HMLE shEcad cells
Gli-Sufu block: antagonists of Gli-Sufu signaling; Sufu-KO-LIGHT fibroblasts, Gli luciferase reporter luminescence; inhibition, % at 5 µM; hit rate 0.74% among 340,000;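 active = inhibition above about 55%, limit read from the data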;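 also: 0% = DMSO-treated cells and 100% = wells with medium but no cells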
Beta apoptosis: blocks beta cell apoptosis. protection from apoptosis, % (concentration not given with the values). hit rate 0.8% among 300,000. INS-1E cytokine-induced death, ATP luminescence, 48 h; percent of positive-control rescue, neutral wells zero;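 active = Every replicate reaches about 75%, or at least half do and their mean reaches it too, limit read from the data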;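 also: 0% = cytokine-treated negative control wells and 100% = positive control rescue; higher means more ATP so stronger rescue from cytokine killing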
Jurkat NFkB inh: inhibitors of the PMA/ionomycin-induced NF-kB reporter in Jurkat cells; PMA/ionomycin-induced NF-kB luciferase reporter, luminescence; inhibition, % at 4 µM; hit rate 0.53% among 330,000; AID 435003; in the data active = inhibition above about 50%
697 NFkB inh: lowers PMA/ionomycin-induced NF-kB signal in 697 B cells | 697 B-cell NF-kB luciferase reporter, 16 h | inhibition, % at 4 µM | hit rate 0.33% among 330,000; in the data active = inhibition above about 35%
Mdm2-MdmX conf: human Mdm2/MdmX binding inhibition, confirmed; luminescent assay; AID 489028; hit rate 55% among 10,000; inhibition, % at 8 µM; shares compounds with Mdm2 MdmX PPI; in the data active = inhibition above about 40%
FLuc counter: full-length luciferase inhibition in Mdm2/MdmX counter-screen. shares compounds with Mdm2 MdmX PPI. SaOS-2 full-length luciferase counterscreen, luminescence. inhibition, % at 8 µM. hit rate 77% among 6,200. AID 504607;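 active = mean inhibition at 8 µM reaching about 37%, which flags the compound as non-specific, limit read from the data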;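 also: p53-null SaOS-2 cells with luciferase driven by a doxycycline-inducible promoter; compound on cells about two nights before reading with doxycycline added after day one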
Numbers without * were called inactive. Shown are actives, neighbours in structure and some others; about 4.5% of the full set was active somewhere.

O=C(/C=C/c1ccccc1[N+](=O)[O-])c1ccccc1Br was read as Mdm2 MdmX PPI 72*, CSC inhib 84*, Gli-Sufu block -11, Beta apoptosis -7, Jurkat NFkB inh -9, 697 NFkB inh -6 and Mdm2-MdmX conf 6.
`CN(C(=O)c1ccc(Cl)cc1)c1ccc(OCC(=O)Nc2cc(C(=O)O)ccc2Cl)cc1` gave Gli-Sufu block 2.
COc1ccc(C2=NN(C(=O)/C=C/c3ccccc3)C(c3ccccc3)C2)c(OC(C)=O)c1 (stereo not given) was read as Mdm2 MdmX PPI 58*, CSC inhib 47, Gli-Sufu block 2, Beta apoptosis 22, Jurkat NFkB inh 16, 697 NFkB inh 14 and Mdm2-MdmX conf 15.
For Cc1cc(NC(=O)c2c(-c3c(F)cccc3Cl)noc2C)no1 the results were Mdm2 MdmX PPI -9, CSC inhib 1, Gli-Sufu block 1, Beta apoptosis -2, Jurkat NFkB inh 16 and 697 NFkB inh 2.
For COc1cc(CNCCc2c[nH]c3ccccc23)ccc1OCc1ccc(F)cc1 the results were Mdm2 MdmX PPI 99*, CSC inhib active, Gli-Sufu block -21, Beta apoptosis 31, Jurkat NFkB inh 2, 697 NFkB inh -9, Mdm2-MdmX conf 59* and FLuc counter 57*.
For CCN(CCCNC(=O)COc1cc(=O)n(CC)c2ccccc12)c1ccccc1 the results were Mdm2 MdmX PPI 61*, CSC inhib -11, Gli-Sufu block 17, Beta apoptosis -3, Jurkat NFkB inh 2, 697 NFkB inh 5 and Mdm2-MdmX conf 28.
`COc1cc(CNCCc2c[nH]c3ccccc23)cc(Cl)c1OCC(N)=O` gave Mdm2 MdmX PPI 9, CSC inhib 2, Beta apoptosis -7, Jurkat NFkB inh 3 and 697 NFkB inh -7.
Screening CCCCNc1c(-c2ccc(OC)c(SC(C)CC)c2)nc2cc(C)ccn12 (stereo not given) returned Mdm2 MdmX PPI 19, Gli-Sufu block 33, Jurkat NFkB inh 0 and 697 NFkB inh -32.
C=C1CCN([C@@H](CC(C)C)C(=O)Nc2ccc(OC)cc2)S(=O)(=O)c2ccccc21 was read as Mdm2 MdmX PPI 29, CSC inhib -7, Gli-Sufu block -3, Beta apoptosis 2, Jurkat NFkB inh 16 and 697 NFkB inh 10.
`O=C1[C@H](Cc2ccccc2)NCCCC[C@H](c2ccco2)N1Cc1ccccc1` gave Gli-Sufu block 1.
CCN(CC)C(=O)/C(=C/c1cn(S(=O)(=O)N(C)C)c2ccccc12)NC(=O)c1ccc(OC)cc1 was read as Mdm2 MdmX PPI 61*, CSC inhib 8, Gli-Sufu block 14, Beta apoptosis 4, Jurkat NFkB inh -8, 697 NFkB inh -2 and Mdm2-MdmX conf 24.
For COc1ccc(Cn2cccc(NC(=O)Nc3cccc(C#N)c3)c2=O)cc1 the results were Mdm2 MdmX PPI 67*, CSC inhib -3, Gli-Sufu block -4, Beta apoptosis -2, Jurkat NFkB inh 13, 697 NFkB inh -3 and Mdm2-MdmX conf 7.
For O=C(NC1CCN(Cc2ccc(Cl)cc2)CC1)c1cn(-c2ccccc2)nc1-c1cccnc1 the results were Mdm2 MdmX PPI 53*, CSC inhib -5, Gli-Sufu block 16, Beta apoptosis 21, Jurkat NFkB inh 19, 697 NFkB inh 12 and Mdm2-MdmX conf 32.
`COc1ccc(NC(=O)c2cc3ccccc3o/c2=N\NS(=O)(=O)c2ccc(C)cc2)cc1` gave Mdm2 MdmX PPI 38, CSC inhib -16, Gli-Sufu block -48, Beta apoptosis 6, Jurkat NFkB inh -81 and 697 NFkB inh -9.
COc1ccc(Nc2nccc(-c3ccc(C#N)cc3)n2)cc1 was read as Mdm2 MdmX PPI 26, CSC inhib 3, Gli-Sufu block -2, Beta apoptosis -13, Jurkat NFkB inh -4 and 697 NFkB inh 15.
Screening O=C(COC(=O)c1ccc(S(=O)(=O)C(F)F)cc1)Nc1ccccc1C(=O)NC1CC1 returned Mdm2 MdmX PPI -10, CSC inhib -8, Gli-Sufu block 2, Beta apoptosis -5, Jurkat NFkB inh -3 and 697 NFkB inh 1.
Screening Cc1ccc(S(=O)(=O)c2nc(-c3ccccc3Br)oc2N(C)C)cc1 returned Mdm2 MdmX PPI 32, CSC inhib 6, Gli-Sufu block 4, Beta apoptosis -7, Jurkat NFkB inh 14 and 697 NFkB inh 7.
CN(Cc1ccccc1)C(=O)CSc1cc(=O)n(C)c2ccccc12 was read as Mdm2 MdmX PPI 35, CSC inhib 1, Gli-Sufu block -2, Beta apoptosis -1, Jurkat NFkB inh 7 and 697 NFkB inh 11.
CCN(C[C@H]1N[C@@](CC)(C(=O)OC)[C@H]2C(=O)N(Cc3ccccc3)C(=O)[C@@H]12)S(=O)(=O)c1ccc(C)cc1 was read as Mdm2 MdmX PPI 8, CSC inhib -4, Gli-Sufu block 2, Beta apoptosis -4, Jurkat NFkB inh 0 and 697 NFkB inh 12.
For O=C(CSc1nc(-c2ccc(F)cc2)cc(C(F)(F)F)n1)Nc1ccc2c(c1)OCO2 the results were Mdm2 MdmX PPI 61*, CSC inhib 13, Gli-Sufu block 13, Beta apoptosis 7, Jurkat NFkB inh 14, 697 NFkB inh -6, Mdm2-MdmX conf 37 and FLuc counter 75*.
COc1ccc(/C=C/C(=O)OCC(=O)c2ccc3c(c2)NC(=O)CO3)cc1 was read as Mdm2 MdmX PPI 92*, CSC inhib -1, Gli-Sufu block -12, Beta apoptosis 1, Jurkat NFkB inh 24, 697 NFkB inh 7 and Mdm2-MdmX conf 13.
O=C(NCC1CC1)c1cccc2c1C(=O)c1ccc(-c3ccc(OC(F)(F)F)cc3)cc1S2(=O)=O was read as Mdm2 MdmX PPI 66*, Gli-Sufu block -8, Beta apoptosis 5, Jurkat NFkB inh 0, 697 NFkB inh 2 and Mdm2-MdmX conf 8.
For O=Cc1ccc(OCC(=O)NCC2CCCO2)cc1 (stereo not given) the results were Mdm2 MdmX PPI 10, CSC inhib -6, Gli-Sufu block -7, Beta apoptosis -2, Jurkat NFkB inh 3 and 697 NFkB inh 5.
Cc1ccnc(NC(=O)c2ccccc2NC(=O)c2ccc(Cl)cc2Cl)c1 was read as Mdm2 MdmX PPI 64*, CSC inhib 61, Gli-Sufu block 27, Jurkat NFkB inh 41, 697 NFkB inh -57, Mdm2-MdmX conf 57* and FLuc counter 66*.
